Records with an inconclusive call do not appear. Activity calls are given as the source filed them. Calls follow the shape of the dose curve; as a rule, active = well fitted curve in the direction sought with a large enough effect; inconclusive = small, poorly fitted or top-dose-only effect, or another doubt; inactive = no such curve, though single readings can be large; an effect the other way counts as inactive or inconclusive.
Columns and labels:
[1] = Cell Viability - Mesenchymal (AID 546);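 also: cells exposed to compound for 40 hours before reading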
Procedure, shortened: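 CellTiter-Glo luminescence (intracellular ATP, 20 min room temperature) after 40 hr compound exposure at 37 °C of 1000 glomerulus-derived human kidney mesenchymal cells/well; AC50 values obtained by fitting qHTS concentration-response data to the Hill equation.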

[2] = Cellular Toxicity (caspase-3) HepG2 (AID 654);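 also: cells exposed to compound for 16 hours before reading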
Procedure, shortened: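 Luminescent Caspase-Glo 3/7 readout after 16 hr compound exposure of human hepatocellular carcinoma HepG2 cells at 37 °C; qHTS concentration-response, normalized DMSO = 0%, 100 uM tamoxifen = 100%; AC50 by standard Hill equation.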

[3] = Cellular Toxicity (caspase-3) Jurkat (AID 655);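 also: cells exposed to compound for 16 h at 37 °C before reading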
Text: NIH Chemical Genomics Center [NCGC]
NIH Molecular Libraries Screening Centers Network [MLSCN]
National Institutes of Environmental Health Sciences [NIEHS]
National Toxicology Program [NTP]
We have developed a 1536-well cell-based assay for quantitative high throughput screening (qHTS) against a number of cell lines to determine in vitro caspase 3/7 of small molecules. This particular assay uses the Jurkat cell line which is derived from human T cell leukemia.
NCGC Assay Protocol Summary:
The Caspase-Glo 3/7 assay (Promega) is a homogeneous method to measure caspase-3 and caspase-7 activities in cultured cells. The quantitation of caspase 3/7 activity is based on the cleavage of a peptide-aminoluciferin substrate. […]
Using the Caspase-Glo 3/7 assay, the amount of caspase 3/7 activity was measured in the Jurkat cell line with complete culture medium following compound treatment for 16 hours. […] Library compounds were measured for their ability to cause the activation of caspase 3/7 in the cell line, as reflected by an increase in luminescence signal, in a concentration-dependent manner. […] AC50 values were determined from concentration-response data modeled with the standard Hill equation. […]
7. Detection; Luminescence; Viewlux plate reader
Keywords: caspase 3/7, apoptosis, Jurkat cell line, luminescence, NTPHTS, NTPHTS_NCGC, NIEHS, EPA, DSSTox, MLSMR, MLSCN, NIH Roadmap, qHTS, NCGC

[4] = Cellular Toxicity (caspase-3) HUV-EC-C (AID 656)
Procedure, shortened: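 Luminescent caspase-3/7 activation (aminoluciferin substrate cleavage) in HUV-EC-C cells after 16 hr compound exposure, 37°C. Signal normalized to DMSO basal and 100 uM tamoxifen as 100%; AC50 from concentration-response fitted with the Hill equation.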

[5] = Cellular Toxicity (caspase-3) SHSY5Y (AID 657);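 also: cells exposed to compound for 16 hours at 37 °C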
Procedure, shortened: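 Luminescent caspase-3/7 readout (aminoluciferin release) in SH-SY5Y cells after 16 h compound exposure in complete medium. Activity scaled between DMSO basal and 10 uM staurosporine as 100%; concentration-response fitted to Hill equation for AC50.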

[6] = Cellular Toxicity (caspase-3) BJ (AID 658)
Procedure, shortened: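 Caspase-Glo 3/7 luminescence, read 1 hr after reagent at room temperature, in normal BJ fibroblasts exposed 16 hours at 37 °C. AC50 values from Hill-equation concentration-response, scaled between DMSO basal and 10 uM staurosporine as 100%.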

[7] = Cellular Toxicity (caspase-3) MRC-5 (AID 659)
Procedure, shortened: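 Luminescent Caspase-Glo 3/7 read-out (1 h, room temperature) after a 16 h, 37 °C compound exposure of MRC-5 lung fibroblasts at 1500 cells/well. Concentration-response AC50 from Hill equation; 0% DMSO, 100% 10 uM staurosporine.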

[8] = Cellular Toxicity (caspase-3) Mesangial (AID 660);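 also: combined caspase 3 and 7 activity read by Caspase-Glo luminescence; cells exposed to compound for 16 h before the caspase read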
Procedure, shortened: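 Luminescent Caspase-Glo 3/7 readout (aminoluciferin substrate cleavage, 20 min RT) after 16 h compound exposure at 37 °C of normal human mesangial cells. Signal increase normalized between DMSO basal and 100 uM tamoxifen; Hill-equation AC50.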

[9] = Cellular Toxicity (caspase-3) SK-N-SH (AID 661)
Procedure, shortened: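 Luminescent Caspase-Glo 3/7 read-out after 16 hr compound exposure of SK-N-SH neuroblastoma cells at 37 °C. Signal increase normalized to DMSO (basal) and 10 uM staurosporine (100%); AC50 from Hill equation fits of qHTS concentration-response data.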

Measured: outcome

NC(=O)c1ccccc1
inactive: [1] | [2] | [3] | [4] | [5] | [6] | [7] | [8] | [9]

CC(=O)C(C)=O
inactive: [1] | [2] | [3] | [4] | [5] | [6] | [7] | [8] | [9]
